Reference: PubChem BioAssay (NCI)
Compounds without any hit were thinned out: in the full panel of roughly 83,000, 20% have a hit.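 Compound tested at a single concentration for 48 hours in 96-well plates; a percent growth value below 10 was scored as active.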 Unmarked numbers belong to inactive results. Activity calls are given as the source filed them.

Assays:
Assay in all cases: NCI-60 one-dose screen, 48 h (100 = growth as untreated, 0 = no growth, -100 = all killed)
DU-145 prostate = conditions: 10 µM unless noted
K-562 leukemia = conditions: 10 µM unless noted
MALME-3M melanoma = conditions: 10 µM unless noted
MDA-MB-231 breast = conditions: 10 µM unless noted
RXF 393 renal = conditions: 10 µM unless noted
SF-268 CNS = conditions: 10 µM unless noted
SF-295 CNS = conditions: 10 µM unless noted
SF-539 CNS = conditions: 10 µM unless noted
UACC-257 melanoma = conditions: 10 µM unless noted
M14 melanoma = conditions: 10 µM unless noted
HCT-15 colon = conditions: 10 µM unless noted
HT29 colon = conditions: 10 µM unless noted
SNB-75 CNS = conditions: 10 µM unless noted
SNB-19 CNS = conditions: 10 µM unless noted
U251 CNS = conditions: 10 µM unless noted
PC-3 prostate = conditions: 10 µM unless noted
SK-MEL-5 melanoma = conditions: 10 µM unless noted
UACC-62 melanoma = conditions: 10 µM unless noted
LOX IMVI melanoma = conditions: 10 µM
SK-MEL-28 melanoma = conditions: 10 µM unless noted

Compound | growth (DU-145 prostate) [%] | growth (K-562 leukemia) [%] | growth (MALME-3M melanoma) [%] | growth (MDA-MB-231 breast) [%] | growth (RXF 393 renal) [%] | growth (SF-268 CNS) [%] | growth (SF-295 CNS) [%] | growth (SF-539 CNS) [%] | growth (UACC-257 melanoma) [%] | growth (M14 melanoma) [%] | growth (HCT-15 colon) [%] | growth (HT29 colon) [%] | growth (SNB-75 CNS) [%] | growth (SNB-19 CNS) [%] | growth (U251 CNS) [%] | growth (PC-3 prostate) [%] | growth (SK-MEL-5 melanoma) | growth (UACC-62 melanoma) [%] | growth (LOX IMVI melanoma) [%] | growth (SK-MEL-28 melanoma) [%]
CCCCCCCCCCCCSC1=C(Cl)C(=O)C(OC)=C(OC)C1=O | 60.2 | 28.2 | 12.5 | 55.5 | 34.1 | 46.1 | 38.3 | 41.5 | 26.8 | 64.1 | 25.6 | 27.8 | 44.9 | 71.8 | 26 | 23.1 | -37.6% (active) | 45.4 | 11.7 | 105
Cc1ccc2nc(-c3ccc(N=Cc4ccccc4O)cc3)sc2c1 | 96.8 | 84.8 | 90.3 | 62.2 | 83.4 | 97.7 | 109 | 89.3 | 78.8 | 78.4 | 80.1 | 93.4 | 47.4 | 92.3 | 91.6 | 85.4 | 109% | 84.7 | 86.9 | 110
O=C(O)Cc1ccccn1 | 111 | 108 | 85.7 | 116 | 133 | 100 | 114 | 109 | 98.6 | 112 | 99.7 | 103 | 103 | 101 | 99 | 102 | 104% | 106 | 113 | 106
CC(=O)O[C@H]1CC[C@]2(C)C3=C(C(=O)C[C@H]2C1(C)C)[C@]1(C)CC[C@H]([C@H](C)CCC(=O)O)[C@@]1(C)CC3=O | 108 | 86.8 | 98.1 | 107 | 110 | 111 | 96.4 | 96.2 | 113 | 99.3 | 95.5 | 89.7 | 91.7 | 108 | 101 | 92.4 | 102% | 106 | 98.1 | 105
O=C(O)c1ccc(OCc2ccccc2)cc1 | 109 | 108 | 102 | 92.7 | 112 | 106 | 96.2 | 97.5 | 89.9 | 103 | 109 | 100 | 87.8 | 95 | 93.7 | 90.4 | 96.2% | 95.6 | 98.3 | 101
